Source: the supplement of paper PMC10849652
About 8,800 targets were measured; listed, in parts, are those with a hit and a random draw of the rest. About 0.5% of all pairs of compound and target were hits.

These targets were tested with c1cn2cc(-c3ccc4cn[nH]c4c3)nc(Nc3ccc(N4CCOCC4)cc3)c2n1 [entospletinib] (assay: log2 fold change, soluble protein after heating vs DMSO (PISA); higher = thermal stabilisation; K562 lysate, 10 uM; active = over 0.2 and 3.5 SD of the protein, either way, in both replicates (recomputed)).
How it was run: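 Dounce homogenisation of K562 pellets in PBS pH 7.4 with 1 mM MgCl2 produced a crude extract, used at 1 mg/mL protein. Exposure to 10 μM compound lasted 30 min, and aliquots were then heated for 3 min across 48°C-58°C, pooled and brought to 0.5% NP-40 at 4°C. The supernatant after 21,000xg for 90 min was quantified by TMTpro 16plex LC-MS/MS with channel sums equalised. Duplicate values are given as log-two fold change in thermal stability relative to solvent controls.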

Chain of UniProt Q7Z7K6 (Q7Z7K6 whole entry, looked up): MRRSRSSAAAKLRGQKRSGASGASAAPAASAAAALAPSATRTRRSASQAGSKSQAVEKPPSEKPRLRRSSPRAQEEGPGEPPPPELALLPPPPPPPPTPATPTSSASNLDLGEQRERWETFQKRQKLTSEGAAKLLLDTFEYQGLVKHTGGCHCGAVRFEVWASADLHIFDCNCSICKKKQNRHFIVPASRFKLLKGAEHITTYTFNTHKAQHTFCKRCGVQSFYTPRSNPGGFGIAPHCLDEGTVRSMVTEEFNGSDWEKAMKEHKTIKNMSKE
Chain of UniProt Q96LT7 (Q96LT7 whole entry, looked up): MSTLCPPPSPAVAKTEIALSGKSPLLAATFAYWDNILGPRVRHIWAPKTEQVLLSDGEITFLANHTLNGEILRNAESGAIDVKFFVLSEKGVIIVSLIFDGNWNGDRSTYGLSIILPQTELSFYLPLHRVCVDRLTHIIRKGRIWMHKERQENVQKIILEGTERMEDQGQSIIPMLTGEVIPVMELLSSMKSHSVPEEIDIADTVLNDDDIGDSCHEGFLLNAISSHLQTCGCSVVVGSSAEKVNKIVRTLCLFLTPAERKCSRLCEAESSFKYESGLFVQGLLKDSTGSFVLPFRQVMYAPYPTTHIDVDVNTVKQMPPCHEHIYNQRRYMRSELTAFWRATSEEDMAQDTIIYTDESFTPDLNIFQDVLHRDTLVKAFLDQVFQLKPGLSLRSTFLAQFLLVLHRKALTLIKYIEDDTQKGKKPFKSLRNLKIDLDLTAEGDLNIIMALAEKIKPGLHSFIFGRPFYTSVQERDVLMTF
Chain of UniProt Q9Y297 (Q9Y297 whole entry, looked up): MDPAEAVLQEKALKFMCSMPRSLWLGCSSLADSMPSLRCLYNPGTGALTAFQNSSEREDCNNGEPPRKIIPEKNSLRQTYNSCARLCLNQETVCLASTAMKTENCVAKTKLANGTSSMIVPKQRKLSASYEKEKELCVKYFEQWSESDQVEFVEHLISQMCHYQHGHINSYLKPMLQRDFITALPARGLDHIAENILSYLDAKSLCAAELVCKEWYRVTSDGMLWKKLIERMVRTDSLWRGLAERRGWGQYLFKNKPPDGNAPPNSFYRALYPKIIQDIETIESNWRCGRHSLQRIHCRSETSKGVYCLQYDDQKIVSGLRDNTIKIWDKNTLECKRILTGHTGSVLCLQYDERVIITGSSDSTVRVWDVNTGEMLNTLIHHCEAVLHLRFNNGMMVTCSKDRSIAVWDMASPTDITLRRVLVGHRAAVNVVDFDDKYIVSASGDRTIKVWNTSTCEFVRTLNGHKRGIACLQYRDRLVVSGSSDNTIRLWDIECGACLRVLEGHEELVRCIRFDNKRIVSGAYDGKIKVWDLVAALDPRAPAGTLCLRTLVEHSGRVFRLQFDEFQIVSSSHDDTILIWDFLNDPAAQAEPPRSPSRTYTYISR
Chain of UniProt P27824 (P27824 whole entry, looked up): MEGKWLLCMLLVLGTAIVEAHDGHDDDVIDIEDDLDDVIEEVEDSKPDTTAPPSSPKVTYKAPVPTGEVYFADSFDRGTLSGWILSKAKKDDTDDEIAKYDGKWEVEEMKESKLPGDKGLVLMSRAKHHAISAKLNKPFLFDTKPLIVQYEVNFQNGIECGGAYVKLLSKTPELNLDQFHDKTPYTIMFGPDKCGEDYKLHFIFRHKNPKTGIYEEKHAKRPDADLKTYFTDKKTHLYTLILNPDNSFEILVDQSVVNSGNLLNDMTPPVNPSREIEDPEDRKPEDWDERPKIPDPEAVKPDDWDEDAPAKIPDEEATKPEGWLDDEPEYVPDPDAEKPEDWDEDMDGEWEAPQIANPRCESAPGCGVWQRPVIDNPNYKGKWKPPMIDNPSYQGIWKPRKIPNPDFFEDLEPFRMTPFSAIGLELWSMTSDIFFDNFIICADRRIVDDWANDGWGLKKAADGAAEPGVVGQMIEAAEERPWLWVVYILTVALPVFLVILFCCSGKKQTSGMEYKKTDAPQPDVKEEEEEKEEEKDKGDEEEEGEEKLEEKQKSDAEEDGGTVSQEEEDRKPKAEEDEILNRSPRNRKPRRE
Chain of UniProt P06493 (P06493 whole entry, looked up): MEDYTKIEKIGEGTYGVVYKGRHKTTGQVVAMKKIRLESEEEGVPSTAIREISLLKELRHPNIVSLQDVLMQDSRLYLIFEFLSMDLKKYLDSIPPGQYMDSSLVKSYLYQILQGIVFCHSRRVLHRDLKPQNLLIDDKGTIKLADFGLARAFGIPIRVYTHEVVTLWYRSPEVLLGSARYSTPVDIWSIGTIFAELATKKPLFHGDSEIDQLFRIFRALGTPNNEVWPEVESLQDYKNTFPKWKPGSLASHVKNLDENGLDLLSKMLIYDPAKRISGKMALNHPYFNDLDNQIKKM
Chain of UniProt P13994 (P13994 whole entry, looked up): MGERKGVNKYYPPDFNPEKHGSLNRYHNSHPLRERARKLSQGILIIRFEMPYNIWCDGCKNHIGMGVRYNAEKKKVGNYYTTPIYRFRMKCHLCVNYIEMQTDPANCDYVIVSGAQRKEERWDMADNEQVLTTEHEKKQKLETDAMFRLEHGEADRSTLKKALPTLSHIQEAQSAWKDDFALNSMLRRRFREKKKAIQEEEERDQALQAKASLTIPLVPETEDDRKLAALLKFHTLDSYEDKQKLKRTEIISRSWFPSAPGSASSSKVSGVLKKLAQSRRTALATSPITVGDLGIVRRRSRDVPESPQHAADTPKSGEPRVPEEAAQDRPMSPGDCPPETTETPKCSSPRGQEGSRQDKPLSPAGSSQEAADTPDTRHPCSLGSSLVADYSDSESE
Chain of UniProt Q9BUK0 (Q9BUK0 whole entry, looked up): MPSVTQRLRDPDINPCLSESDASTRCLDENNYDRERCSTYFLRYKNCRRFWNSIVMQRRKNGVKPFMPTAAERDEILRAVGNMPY
Chain of UniProt P55211 (P55211 whole entry, looked up): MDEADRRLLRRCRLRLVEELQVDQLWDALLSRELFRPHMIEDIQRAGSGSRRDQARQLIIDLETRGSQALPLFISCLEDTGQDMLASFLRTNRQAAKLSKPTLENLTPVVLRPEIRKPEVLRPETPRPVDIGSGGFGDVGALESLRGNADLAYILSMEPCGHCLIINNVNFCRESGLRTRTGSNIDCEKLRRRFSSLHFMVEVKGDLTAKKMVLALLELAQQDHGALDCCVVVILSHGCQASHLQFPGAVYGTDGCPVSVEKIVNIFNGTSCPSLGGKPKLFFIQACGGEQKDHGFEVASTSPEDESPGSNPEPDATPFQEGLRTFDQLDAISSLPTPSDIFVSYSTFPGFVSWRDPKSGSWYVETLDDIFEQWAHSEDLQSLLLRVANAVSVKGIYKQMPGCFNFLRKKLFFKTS
Chain of UniProt P55210 (P55210 whole entry, looked up): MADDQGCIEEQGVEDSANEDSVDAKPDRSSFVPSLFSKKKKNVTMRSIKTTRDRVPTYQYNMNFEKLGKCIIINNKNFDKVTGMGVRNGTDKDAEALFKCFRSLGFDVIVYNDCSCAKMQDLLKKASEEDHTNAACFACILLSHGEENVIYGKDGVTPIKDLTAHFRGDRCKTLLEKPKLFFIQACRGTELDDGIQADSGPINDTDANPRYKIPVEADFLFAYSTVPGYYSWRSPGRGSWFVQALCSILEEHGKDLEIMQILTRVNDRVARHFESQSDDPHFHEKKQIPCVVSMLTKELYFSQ
Chain of UniProt Q8IYX8 (Q8IYX8 whole entry, looked up): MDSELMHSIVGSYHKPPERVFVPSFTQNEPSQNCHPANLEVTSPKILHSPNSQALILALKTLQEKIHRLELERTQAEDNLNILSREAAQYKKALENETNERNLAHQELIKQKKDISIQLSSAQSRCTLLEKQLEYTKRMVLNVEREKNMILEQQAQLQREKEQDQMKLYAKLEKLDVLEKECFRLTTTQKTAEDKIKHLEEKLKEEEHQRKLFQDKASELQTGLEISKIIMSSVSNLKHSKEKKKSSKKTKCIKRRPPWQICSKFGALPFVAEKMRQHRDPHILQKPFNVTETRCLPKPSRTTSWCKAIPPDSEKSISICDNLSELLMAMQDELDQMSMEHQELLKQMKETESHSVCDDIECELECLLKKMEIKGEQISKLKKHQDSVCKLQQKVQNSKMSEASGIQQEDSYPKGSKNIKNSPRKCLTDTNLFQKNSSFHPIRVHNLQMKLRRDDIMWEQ
Chain of UniProt Q12983 (Q12983 whole entry, looked up): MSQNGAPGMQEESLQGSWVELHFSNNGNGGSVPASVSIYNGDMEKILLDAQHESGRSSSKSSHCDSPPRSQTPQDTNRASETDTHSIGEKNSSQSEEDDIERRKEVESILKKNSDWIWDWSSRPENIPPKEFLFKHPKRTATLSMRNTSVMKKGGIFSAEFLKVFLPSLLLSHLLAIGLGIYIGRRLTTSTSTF
Chain of UniProt P30281 (P30281 whole entry, looked up): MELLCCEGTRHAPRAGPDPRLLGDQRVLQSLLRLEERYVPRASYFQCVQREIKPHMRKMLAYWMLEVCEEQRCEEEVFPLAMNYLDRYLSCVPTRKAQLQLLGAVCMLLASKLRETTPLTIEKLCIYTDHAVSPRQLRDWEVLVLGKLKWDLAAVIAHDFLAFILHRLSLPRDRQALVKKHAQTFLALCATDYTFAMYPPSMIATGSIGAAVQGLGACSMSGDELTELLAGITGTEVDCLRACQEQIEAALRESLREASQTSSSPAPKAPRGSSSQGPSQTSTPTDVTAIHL
Chain of UniProt Q9BV29 (Q9BV29 whole entry, looked up): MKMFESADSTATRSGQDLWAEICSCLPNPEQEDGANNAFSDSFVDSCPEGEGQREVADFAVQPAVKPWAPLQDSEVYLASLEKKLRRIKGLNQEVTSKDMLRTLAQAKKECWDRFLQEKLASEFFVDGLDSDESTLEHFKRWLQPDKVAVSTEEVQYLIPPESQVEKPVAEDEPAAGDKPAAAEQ
Chain of UniProt Q53HL2 (Q53HL2 whole entry, looked up): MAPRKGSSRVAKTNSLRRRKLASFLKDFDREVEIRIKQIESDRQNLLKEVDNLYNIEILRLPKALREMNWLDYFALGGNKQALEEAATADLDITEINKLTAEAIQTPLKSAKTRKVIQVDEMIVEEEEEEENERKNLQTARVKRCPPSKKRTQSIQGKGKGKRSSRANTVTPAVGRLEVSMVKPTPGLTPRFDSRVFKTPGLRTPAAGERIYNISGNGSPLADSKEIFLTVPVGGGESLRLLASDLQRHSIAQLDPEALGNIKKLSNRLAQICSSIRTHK

log2 fold change, inactive:
ATG4A (UniProt Q8WYN0) 0.004
CEP57L1 (UniProt Q8IYX8) -0.029
CASP7 isoform 3 (UniProt P55210) 0.063
C9orf72 (UniProt Q96LT7) -0.129
BTRC (UniProt Q9Y297) -0.004
CCDC32 isoform 2 (UniProt Q9BV29) -0.042
CENPV (UniProt Q7Z7K6) 0.084
BRAF, A0A2R8Y8E0 -0.082
ATP6V1B1 (UniProt P15313) 0.014
C15orf39 (UniProt Q6ZRI6) -0.147
BUD13 (UniProt Q9BRD0) -0.046
CDK13 (UniProt Q14004) -0.013
CEP128 (UniProt Q6ZU80) -0.081
BNIP3 (UniProt Q12983) -0.031
CANX isoform 2 (UniProt P27824) -0.004
CDK1 (UniProt P06493) 0.006
CEP295 isoform 3 (UniProt Q9C0D2) 0.087
CDKL5 (UniProt O76039) 0.017
CAD (UniProt H7BZB3) -0.008
CCDC130 (UniProt P13994) -0.076
CDCA8 (UniProt Q53HL2) 0.112
C18orf25 isoform 2 (UniProt Q96B23) 0.038
CHD4, A0A2R8Y521 -0.313
ATPSCKMT (UniProt Q6P4H8) 0.105
CCND3 (UniProt P30281) 0.062
CDC40 (UniProt O60508) 0.014
ATG4D (UniProt Q86TL0) 0.004
CASP9 (UniProt P55211) -0.002
CHCHD7 isoform 4 (UniProt Q9BUK0) 0.008
